{"source": "the supplement of paper PMC6555819", "data": [{"test_system": "PXR:RXRa (NR concentration 270 nM, RXRa partner concentration 90 nM)", "test": "PBM binding z-score (relative to random genomic background probes); higher = stronger binding; sequences stand for … in GC…GCGATTGACAGCGTAGAATGAAGG", "outline": "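On custom Agilent 4×180K arrays, double-stranded probes with 34-nt variable regions carried direct-repeat seeds, single-nucleotide variants, half-site ablations or random human genomic background. Ligand-free nuclear receptor dimers were applied for 1 h, and binding was read with antibodies against each partner (one per run). Binding z-scores come from regression-normalized fluorescence, with the random background probes as reference.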", "values": [{"sequence": "CAGCCTAGGTCAAGGCCAGTATAGGAGGAACGTT", "PBM binding z-score": 1.3}, {"sequence": "AGAATGAGGTTAAGATCAGGGTAACAGAATACAT", "PBM binding z-score": 1.73}, {"sequence": "GGAACGAGGGCATTCGAGTTAATAGCATGGCGAT", "PBM binding z-score": 3.48}, {"sequence": "TCTAGTTGGTCACGAAGGTCACACACGACGGGTA", "PBM binding z-score": 3.95}, {"sequence": "AATACAGGGTCATCGTAGGACAGAGTACGCACAG", "PBM binding z-score": 4.92}, {"sequence": "CCTACTGGGACACGAAAGGTCATTGATTCAGTGA", "PBM binding z-score": 4.91}, {"sequence": "ATCTCTAGATAACAAGTTCAGTGAAAGAGAGGAC", "PBM binding z-score": 1.26}, {"sequence": "TAGCCTCGGTCATGGGCCAGTATACCACGCGAAC", "PBM binding z-score": -0.176}, {"sequence": "AGAATGAGGTTACCAAGGATCAGGGAAACGCTTG", "PBM binding z-score": 1.28}, {"sequence": "CCTACCAGGCCAATCTGGGTCACTCAAGGCTTGA", "PBM binding z-score": 1.39}, {"sequence": "TCTCGGAGGAGACGAAAGGTCAGAGCTCGACATC", "PBM binding z-score": 3.44}, {"sequence": "AGTCGAAGTTCACTAGGTAACGTAAGATTCAGCT", "PBM binding z-score": 1.88}, {"sequence": "CGTCAAAGTTCAACTAAGATAACGTAAAGCACGC", "PBM binding z-score": 4.78}, {"sequence": "TAGCCTAGGTCATTGGGCCAGTACAGTACGCATC", "PBM binding z-score": 1.71}, {"sequence": "CGAAATAGGTCAGAACAGGACAGTGAAGGATGAT", "PBM binding z-score": 1.69}, {"sequence": "CCTGCTAGGTCATGGTCAACTAATCTACAGTATG", "PBM binding z-score": 1.82}, {"sequence": "CCTACTGGGCCAAGGACATTGATCAGTCAAAGCA", "PBM binding z-score": -0.555}, {"sequence": "CATCCAAGGTCAATGCTAGGTCAGTGAAAGCATT", "PBM binding z-score": 4.73}, {"sequence": "AGTCAAAGTTCATCTCGGTAACGTAAGATATGCT", "PBM binding z-score": 4.97}, {"sequence": "GCTTGTTGATCAAGGTTAAGAAAGACTAAGCTAA", "PBM binding z-score": 0.387}, {"sequence": "AGTCAAAGTTCAGAACGAGGTAACGTAAAGCACG", "PBM binding z-score": 3.14}, {"sequence": "CCTACTGGACCAAAGGTCATTGATTCCAATGCTC", "PBM binding z-score": 5.47}]}]}
